In PubChem BioAssay (EPA / NIEHS):
Calls of active or inactive are those of the source. How the source made its calls: active means hit-call score of the fitted dose curve at least 0.9, where 1 is the maximum; inactive means score below 0.9.

Read-out: Alpha-fetoprotein (AFP) gene, AFP (gene 174)
Assay: LTEA_HepaRG_AFP: Life Technologies and Expression Analysis (LTEA) Assay for Alpha-fetoprotein (AFP) gene using HepaRG (AID 2283472);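 on AC50: AFP transcript by TaqMan qRT-PCR normalized to ACTB GAPDH and POLR2A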
Details: mRNA level, 48 h; actives raise or lower the signal
Method: It is a marker of Undifferentiated hepatocyte.Data from the assay component LTEA_HepaRG_AFP was analyzed into 1 endpoint. This assay endpoint, LTEA_HepaRG_AFP, was analyzed with bidirectional fitting relative to DMSO as the negative control and baseline of activity. Using a type of inducible reporter, measures of mRNA induction for gain or loss-of-signal activity can be used to understand regulation of transcription factor activity. To generalize the intended target to other relatable targets, this assay endpoint is annotated to the background measurement intended target family, where the subfamily is assay control.
A total of 1060 chemcials from the ToxCast library were tested in eight-point concentration-response experiments. Cell culture and cytotoxicity assays were conducted at Thermo Fisher Scientific's Custom Services facility (Madison, WI). A single lot of human HepaRG cells (Thermo Fisher Scientific, Frederick, MD) was used for the cell culture experiments. 96-well format collagen type I coated plates of human HepaRG cells were prepared using established methods. Briefly, cryopreserved HepaRG cells were thawed, plated at a density of approximately 100,000 cells/well in HepaRG Thaw, Plate, and General Purpose media (HPRG770, Thermo Fisher Scientific), and incubated for 48 hours. 0.5% DMSO was selected as vehicle control to balance the requisite need of DMSO in HepaRG cultures to maintain differentiation (for example, baseline metabolism, proportions of hepatocytes vs. cholangiocytes), while enabling further hepatic receptor pathway activation (for example, PXR and CAR) in response to chemical exposure. 48 hours after plating, the culture medium was replaced with HepaRG Serum-Free Incudtion Media. Cells were exposed to each test chemical in duplicate and maintained in CO2 incubators for another 48 hours. Chemical plates were thawed to room temperature and 200x concentrations of treatment groups were prepared. 8-point conentration-reponse curves were made with the highest exposure at 100 uM, followed by half-log dilutions, all in 0.5% DMSO. Each test plate contained variouse controls, induction positive controls (1mM phenobarbital), cytotoxicity positive controls ([…] aflatoxin B1), vehicle controls (0.5% DMSO), and total lysis controls (0.5% DMSO). Cell morphology images were taken using an Essen IncuCyte FLR automated microscope, with six 96-well plates imaged in about 24 minutes. Images were captured and exported and JPEG files. Spent culture media was transfered to black-well plates for the LDH assay, and remaining media was sorted at -80 C for later use. Cells were treated with RLT buffer and frozen until shipped for gene expression analysis. Total RNA was isolated from the cell suspension in 75 uL of Buffer RLT (Qiagen, Germantown, MD 20874) by Quintiles/Expression Analysis (Durham, NC) using a custom isolation procedure. Total RNA from each plate well was transferred to a preamplification plate. Fluidigm's 96.96 Dynamic ArrayTM (Fluidigm, Amsterdam, the Netherlands) technology was used for gene expression analyses by quantitative reverse transcription polymerase chain reaction (qRT-PCR, performed by Quintiles/Expression Analysis, Durham, NC)89. Standard TaqManTM Assays (Applied Biosystems/ThermoFisher Scientific, Foster City, CA) were used to assess the expression of 93 genes selected based on their selectivity and sensitivity to important hepatic receptors known to be modulated by environmental chemicals; importance in human hepatocyte functionality; and hepatotoxicity. Three "housekeeping" endogenous control genes were also included and used for normalization: actin beta (ACTB), Glyceraldehyde 3 phosphate dehydrogenase (GAPDH) and RNA Polymerase II Subunit A (POLR2A). qRT-PCR was conducted according to the manufacturer's protocol.

| Structure (SMILES) | outcome | AC50 |
| --- | --- | --- |
| c1ccc2ccccc2c1 | inactive |  |
| CCCCCCCCCCCCO | inactive |  |
| CC1=CC(=O)/C(=C(/C)O)C(=O)O1 | inactive |  |
| CCCCCCCCCC(=O)O | inactive |  |
| Cc1ccc(C(C)C)cc1 | inactive |  |
| O=c1c(-c2ccc(O)cc2)coc2cc(O)cc(O)c12 | inactive |  |
| O=C(Nc1ccc(Cl)cc1)Nc1ccc(Cl)c(Cl)c1 | inactive |  |
| Cc1cn([C@H]2C[C@H](N=[N+]=[N-])[C@@H](CO)O2)c(=O)[nH]c1=O | inactive |  |
| NCc1cccc(C2CCN(C(=O)c3ccc(C#Cc4ccccc4F)o3)CC2)c1 |  | 83.7 µM (active) |
| CN(C)C(=O)C1(N2CCCCC2)CCN(CC[C@@]2(c3ccc(Cl)c(Cl)c3)CN(C(=O)c3ccccc3)CCO2)CC1 | inactive |  |
| COc1cccc([C@H](O)C2CCN(CCc3ccc(F)cc3)CC2)c1OC | inactive |  |
| Cc1ccc2oc(CN(Cc3ccccc3)C(=O)Nc3c(F)cc(F)cc3F)c(-c3ccc(Cl)cc3)c2c1 |  | 32 µM (active) |
| OC12N=C(c3ccccc3)SC1Cc1cc(Cl)ccc12 (stereo not given) |  | 36.4 µM (active) |
| O=c1[nH]sc2ccccc12 | inactive |  |
| CCCCCCCCCCCO | inactive |  |
| O=C(O)Cn1c(=O)n(Cc2ccc(Br)cc2F)c(=O)c2ccc(Cl)cc21 | inactive |  |
| Clc1cc(Cl)c2c(c1)N=C1CCCCCN1C2 |  | 25 µM (active) |
| Cc1cc(F)ccc1-c1cc(N2CC[C@@H](O)[C@H]2CO)ncc1N(C)C(=O)C(C)(C)c1cc(C(F)(F)F)cc(C(F)(F)F)c1 |  | 18 µM (active) |
| CC[C@H](NC(=O)c1cc(F)ccc1NS(=O)(=O)c1cccc2cccnc12)c1ccccc1 |  | 32.1 µM (active) |
| C[C@]12CC[C@@H]3c4ccc(O)cc4CC[C@H]3[C@@H]1CC[C@H]2O |  | 75.7 µM (active) |

| Structure (SMILES) | outcome | AC50 |
| --- | --- | --- |
| CC1(C)NC(=O)N(c2ccc([N+](=O)[O-])c(C(F)(F)F)c2)C1=O |  | 80.5 µM (active) |
| Oc1ccccc1 | inactive |  |
| CN1C(=O)N(c2ccccc2Br)Cc2cnc(Nc3ccc4c(c3)OCC(CO)O4)nc21 (stereo not given) |  | 23.1 µM (active) |
| CCN(Cc1cccc(S(=O)(=O)O)c1)c1ccc(C(=C2C=CC(=[N+](CC)Cc3cccc(S(=O)(=O)O)c3)C=C2)c2ccccc2S(=O)(=O)[O-])cc1 | inactive |  |
| CCCCOC(=O)c1ccc(O)cc1 | inactive |  |
| CC[C@@H]1C[C@H](N(Cc2cc(C(F)(F)F)cc(C(F)(F)F)c2)C(C)=O)c2cc(C(F)(F)F)ccc2N1C(=O)OC(C)C | inactive |  |
| CCCOC(=O)c1cc(O)c(O)c(O)c1 |  | 15.2 µM (active) |
| CCCCCCCCN(C)CCCCCCCC | inactive |  |
| CC(C)(C)c1csc(-c2cc3cc(OCc4ccccc4CC(=O)O)ccc3o2)n1 |  | 23.9 µM (active) |
| O=C1O[C@H]([C@@H](O)CO)C(O)=C1O | inactive |  |
| CCCC(=O)OCCC(C)C | inactive |  |
| CC/C(=C(/CC)c1ccc(O)cc1)c1ccc(O)cc1 | inactive |  |
| CC(=O)N1CCN(c2ccc(OC[C@H]3CO[C@](Cn4ccnc4)(c4ccc(Cl)cc4Cl)O3)cc2)CC1 |  | 19.1 µM (active) |
| CCCCCCCC[Si](OCC)(OCC)OCC | inactive |  |
| COc1ccc2cc(S(=O)(=O)N[C@H](CC(=O)N[C@H](Cc3ccc(CN4[C@H](C)CCC[C@@H]4C)cc3)C(=O)N(C)C(C)C)c3ccc4c(c3)OCO4)ccc2c1 | inactive |  |
| CC(O)CC(C)(C)O (stereo not given) | inactive |  |
| Cc1occc1C(=O)Nc1ccc(C(=O)N2CCC(F)(F)/C(=C\C(=O)N3CCC(N4CCCCC4)CC3)c3ccccc32)cc1 |  | 44.8 µM (active) |
| CC(C)(c1cc(Br)c(O)c(Br)c1)c1cc(Br)c(O)c(Br)c1 | inactive |  |
| CCCCCc1ccc(N)cc1 | inactive |  |
| CCCCCCCCOc1ccc(C(=O)c2ccccc2)c(O)c1 | inactive |  |
